A selection: hits, their analogues and other compounds. The true share with any hit is near 2.3%.
MsrA inh – bovine MsrA enzyme inhibitors, primary screen, biochemical, absorbance, HTS; AID 651718, 2012; purified bovine MsrA, absorbance read-out; actives 0.75% (n = 360,000); inhibition, % at 15.5 µM; in the data active = inhibition above about 4.5%;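 also: 0% = vehicle wells with enzyme and 100% = reference inhibitor wells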
PP1 inh – PP1-alpha phosphatase inhibitors, primary screen, counter-screen for PP5 inhibitor project, biochemical, fluorescence, OMFP substrate, single point. purified PP1alpha. inhibition, % at 6.7 µM. actives 0.9% (n = 320,000). AID 2235, 2010;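 active = inhibition above the mean inhibition of all tested compounds plus 3 SD, computed separately for each screening campaign, cut at about 15% in these data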
ZTA DNA inh – counter-screen for EBNA-1 inhibitors: inhibitors of Epstein-Barr virus ZTA. P03206. ZTA-DNA binding, fluorescence polarization. inhibition, % at 11 µM. actives 0.15% (n = 320,000). AID 2234; in the data active = inhibition above about 33%
Target sequence (P03206 whole entry, looked up): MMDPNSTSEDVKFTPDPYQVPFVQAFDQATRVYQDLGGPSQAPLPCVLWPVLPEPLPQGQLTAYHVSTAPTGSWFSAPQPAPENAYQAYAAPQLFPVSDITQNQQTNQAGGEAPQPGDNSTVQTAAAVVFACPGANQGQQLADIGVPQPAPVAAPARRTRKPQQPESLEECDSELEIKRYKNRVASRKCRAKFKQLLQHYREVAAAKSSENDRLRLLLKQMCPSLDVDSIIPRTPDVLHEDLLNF
bovine MsrA act – bovine MsrA enzyme activators, primary screen, biochemical, absorbance, HTS. Methionine sulfoxide reductase A (Bos taurus). purified bovine MsrA, absorbance read-out. activation, % at 10.6 µM. actives 0.3% (n = 360,000). AID 602163, 2012; in the data active = activation above about 7.5%;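 also: 0% = vehicle and 100% = reference activator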
PP5 primary – PP5 phosphatase inhibitors, primary screen, biochemical, fluorescence. inhibition, % at 6.7 µM. purified PP5c, OMFP substrate fluorescence. actives 0.18% (n = 320,000);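 active = inhibition above the campaign's mean inhibition across all tested compounds plus 3 SD, cut at about 9.5% in these data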;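 also: 0% = DMSO only and 100% = 100 µM cantharidin control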
EBNA-1 inh – EBNA-1 DNA-binding inhibitors, primary screen, biochemical, fluorescence polarization | inhibition, % at 14.8 µM | actives 0.34% (n = 300,000) | AID 1950, 2009; in the data active = inhibition above about 28%
PP1 confirm – PP1 phosphatase inhibitors, confirmation, biochemical, fluorescence, OMFP substrate, triplicate; shares compounds with PP1 inh; purified PP1alpha; inhibition, % at 6.7 µM; actives 52% (n = 1,900);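 active = mean PP1 inhibition above a set limit taken from the earlier primary screen, cut at about 15% in these data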
PP5 inh counter – PP5 phosphatase inhibition by PP1 hits, confirmation, counter-screen for PP1 inhibitor project, biochemical, fluorescence, triplicate | inhibition, % at 6.7 µM | purified PP5c, OMFP fluorescence | shares compounds with PP1 inh | actives 4% (n = 1,900);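 active = mean PP5 inhibition over triplicate wells above about 9.5% taken from the earlier PP1 screen, limit read from the data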
An asterisk follows results filed as active; x = no result given.

SMILES	MsrA inh	PP1 inh	ZTA DNA inh	bovine MsrA act	PP5 primary	EBNA-1 inh	PP1 confirm	PP5 inh counter
O=C(N/N=C/C(Cl)=C/c1ccc([N+](=O)[O-])cc1)C(=O)Nc1ccc(C(=O)O)cc1	1.6	0.6	-1.2	-5.2	-0.1	-1.8	x	x
COc1ccc(CCNC(=O)COc2ccc(S(=O)(=O)NCC(C)C)cc2Cl)cc1OC	-0.1	18.5*	-1.2	-4.6	1.9	-2.0	-0.8	-0.1
O=C1CCCC2=C1C(c1ccccc1)CC(=O)N2c1ccc(F)cc1F (configuration not stated)	-0.8	0.6	-3.4	-3.0	3.1	7.2	x	x
COc1ccc(C2OC(=O)CC2C(=O)NCc2ccc(Cl)cc2)cc1OC (configuration not stated)	1.3	2.1	8.9	-3.1	3.5	8.0	x	x
COCCNC(=O)CN1C(=O)/C(=C/c2ccccc2)Oc2ccc(C(C)(C)C)cc21	2.9	1.2	3.8	-5.0	2.8	-1.3	x	x
O=C(O)c1n[nH]c2c1CC(C1CCCCC1)CC2 (configuration not stated)	1.1	19.2*	-3.0	-3.0	3.4	2.0	8.1	0.3
CCOC(=O)C1=C(c2ccccc2)N=c2s/c(=C\c3ccco3)c(=O)n2C1c1cccs1 (configuration not stated)	1.5	20.9*	1.7	-4.5	1.1	2.4	19.0*	-2.1
COc1ccc(/C=C2\CCOC2=O)cc1	0.4	3.7	5.9	-5.2	-1.2	0.3	x	x
CCOC(=O)c1sc(N2C(=O)C(O)=C(C(=O)c3ccc(C)o3)C2c2ccc(OC)c(OC)c2)nc1C (configuration not stated)	0.2	37.3*	4.5	-2.9	1.5	5.1	35.1*	4.9
Cc1noc(C)c1C(=O)NNc1cc(Cl)ccc1Cl	-0.1	-2.7	-12.7	-7.7	2.6	-3.9	x	x
CCOC(=O)c1cc(C)nc(N2CCCCC2)c1C#N	0.9	-6.3	-0.9	-4.6	-3.5	-4.5	x	x
C#CCOCCOCCOCCNc1nc(N2CCN(C(=O)[C@H](Cc3cc4ccccc4[nH]3)n3cc([C@@H](N)CC(C)C)nn3)CC2)nc(N2CCN(C(=O)[C@H](Cc3cc4ccccc4[nH]3)n3cc([C@@H](N)CC(C)C)nn3)CC2)n1	x	42.7*	25.7	0.2	7.4	12.9	-8.2	2.1
CCOC(=O)C1=C(C)NC2=C(C(=O)c3ccccc32)C1c1ccc(O)cc1 (configuration not stated)	-0.1	1.4	-26.1	-2.3	5.7	4.4	x	x
Cn1c2ccccc2c2cnn(CC(=O)Nc3ccc(Cl)cc3)c(=O)c21	1.4	18.3*	-1.9	-3.9	1.3	6.8	14.0	-0.2
COC(=O)CCC(=O)OC1(C)C(=O)C2=CN(C3CCCC3)C(c3ccc(OC)cc3)=CC2=C(Br)C1=O (configuration not stated)	3.5	17.1*	-11.2	-3.7	9.7*	3.8	15.1	34.7*
C/C(=N/O)c1ccccn1	1.1	36.2*	-8.7	-0.8	6.1	-10.5	-1.4	-5.9

From PubChem BioAssay
